The panel holds about 83,000 compounds, 20% with a hit somewhere; the sample as a whole holds those more often.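 Values shown are percent growth following 48 h exposure of cells in 96-well plates to a single concentration of compound; below 10 was considered active.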 The source made the active and inactive calls.
tested on: SF-268 CNS; experiment: NCI-60 one-dose screen, 48 h (100 = growth as untreated, 0 = no growth, -100 = all killed); conditions: 10 µM unless noted

Row | SMILES | growth
1 | COc1ccc(-c2nn(-c3ccccc3)cc2/C=C/C(=O)c2ccc(NC(=O)CCCCCCC(=O)NO)cc2)cc1 | 108% (inactive)
2 | O=C(NCCCNc1cc(-c2cn(-c3ccccc3)nc2-c2cccc(O)c2)ccn1)Nc1cccc(C(F)(F)F)c1 | 38.6% (inactive)
3 | Cc1[nH]nc2ccc(-c3nc4cnc(N5CCN(C)CC5)cn4c3Nc3ccc(F)cc3Br)cc12 | 75.8% (inactive)
4 | O=C(/C=C/c1cccc(O)c1)c1ccc(O)cc1 | 89.9% (inactive)
5 | C#Cc1ccc(NC(=O)c2ccc(/C=C/C(=O)c3nccn3C)cc2)c(F)c1 | 28% (inactive)
6 | O=C(Nc1ccc(F)cc1)c1cc(-c2ccc(F)cc2F)ccc1O | 14.8% (inactive)
7 | Oc1ccc(CSc2nnc(-c3ccc(Oc4ccccc4)cc3)o2)c2cccnc12 | 28.8% (inactive)
8 | Cc1ccc(NC(=O)c2ccc(CN3CCN(C)CC3)c(C(F)(F)F)c2)cc1Oc1ccc(-c2[nH]nc3ncnc(N)c23)cc1 | 88% (inactive)
9 | N#Cc1c(NC(=O)c2ccccc2C(F)(F)F)sc2c1CCC(=O)C2 | 18.9% (inactive)
10 | CCN(CC)c1ccc2cc(C(=O)NCCOCCOCCOCCn3cc(CCC(=O)Nc4ccc(C(=O)c5ccc(NC(=O)OC(C)(C)C)cc5)cc4)nn3)c(=O)oc2c1 | 65% (inactive)
11 | CS(=O)(=O)c1ccc(-c2nn(-c3ccccc3)cc2/C=N/NC(=O)c2ccncc2)cc1 | 101% (inactive)
12 | Cc1ccc(S(=O)(=O)N/N=C/c2cn(-c3ccc(F)cc3)nc2-c2ccc(S(C)(=O)=O)cc2)cc1 | 104% (inactive)
13 | CS(=O)(=O)c1ccc(-c2nn(-c3ccccc3)cc2/C=C/C(=O)c2ccc(Br)cc2)cc1 | 99.4% (inactive)
14 | O=C(NCCCNc1cc(-c2cn(-c3ccccc3)nc2-c2cccc(O)c2)ccn1)Nc1ccc(F)cc1 | 18% (inactive)
15 | CN1C(=O)N(C)C2C1NN=c1s/c(=C\c3ccccn3)c(=O)n12 (stereo not drawn) | 99.9% (inactive)
16 | Fc1ccc(-c2cc3nc(C(Cl)Cl)nc(-c4cccs4)n3n2)cc1 | 13.3% (inactive)
17 | COc1ccc([C@H]2c3[nH]c4ccccc4c3C[C@@H]3C(=O)N(C4CCN(Cc5ccccc5)CC4)CC(=O)N23)c(OC)c1 | 63% (inactive)
18 | Cn1ccnc1C(=O)/C=C/c1ccc(C(=O)Nc2ccc(NC(=O)CCNC(=O)c3csc(Br)n3)cc2)cc1 | 62.2% (inactive)
19 | Cc1nn(-c2ccccc2)cc1/C=N/Nc1nc(Nc2ccccc2)nc(Nc2ccc(S(N)(=O)=O)cc2)n1 | -7.97% (active)

Row | SMILES | growth
20 | COCCC[C@H]1O[C@@](O)([C@H](C)[C@@H]2CC(OC)C(O)/C=C(C)/C=C(C)/C=C(\C)C(OC3O[C@@H](C)[C@H](O)C(O)[C@@H]3O)C(C)/C=C(C)/C=C(OC)/C=C(\C)C(=O)O2)C(OC)C(O)[C@]1(C)O[C@H]1C[C@@H](O)[C@H](O[C@H]2C[C@](C)(O)[C@H](O)C(C)O2)C(C)O1 (stereo partly drawn) | 73% (inactive)
21 | COc1ccc(N2C(=O)c3cc(OC)c(OC)cc3NC2SCc2ccccc2)cc1 (stereo not drawn) | 110% (inactive)
22 | Cc1cc2nc(C(Cl)Cl)nc(-c3ccco3)n2n1 | 81.2% (inactive)
23 | COc1ccc(S(=O)(=O)NCCCNc2nccc(-n3cnc4ccccc43)n2)cc1 | 91.6% (inactive)
24 | O=C(NCCCNc1cc(-c2cn(-c3ccccc3)nc2-c2cccc(O)c2)ccn1)Nc1cc(C(F)(F)F)cc(C(F)(F)F)c1 | 60.6% (inactive)
25 | Cc1ccc(NC(=O)c2ccc(CN3CCN(C)CC3)c(I)c2)cc1Oc1ccc(-c2[nH]nc3ncnc(N)c23)cc1 | 90.3% (inactive)
26 | Cc1ccc(-n2cc(/C=C/C(=O)c3ccc(S(C)(=O)=O)cc3)c(-c3ccc(S(C)(=O)=O)cc3)n2)cc1 | 104% (inactive)
27 | COc1cc(/C=C/C(=O)c2ccc(NC(=O)CSc3nnc(-c4ccc5nc(-c6ccccc6)[nH]c5c4)o3)cc2)cc(OC)c1OC | 97.7% (inactive)
28 | O=c1oc2ccc(-c3ccc(F)cc3F)cc2c(=O)n1-c1cccc(C(F)(F)F)c1 | 16.1% (inactive)
29 | C#CCOc1ccccc1C(Nc1ccccc1)c1nnnn1C1CCCCC1 (stereo not drawn) | 93.7% (inactive)
30 | NCCN1CCN(c2nc(-c3ccccc3)nc3nc(-c4ccccc4)oc23)CC1 | -64.7% (active)
31 | CN1C(=O)N(C)C2Nn3c(s/c(=C\c4ccccn4)c3=O)=NC21 (stereo not drawn) | 103% (inactive)
32 | CNC(=O)c1cc(N2CCc3cc(NC(=O)Nc4ccc(Cl)c(Cl)c4)ccc32)ccn1 | 104% (inactive)
33 | NS(=O)(=O)c1ccc(-n2cc(CC=O)nn2)cc1 | 102% (inactive)
34 | COc1ccc(N)cc1C(=O)Nc1cccc(-c2cc(=O)c3c(OC)c(OC)c(OC)cc3o2)c1 | 68.3% (inactive)
35 | O=C(CSc1nnc(-c2ccc(Cl)cc2)n1-c1ccccc1)Nc1ccc(F)cc1 | 79.7% (inactive)
36 | O=C(c1cccc(F)c1)n1ccc2cc(NC(=S)Nc3cccnc3)ccc21 | 95.7% (inactive)
37 | O=C(O)c1ccc(-n2cc(CNc3ccc(Cl)cc3)c(-c3ccc(F)cc3)n2)cc1 | 104% (inactive)
38 | CCC(CC)N1C(=O)/C(=c2\sc3n(c2=O)C2C(NN=3)N(CC)C(=O)N2CC)c2ccccc21 (stereo not drawn) | 35.7% (inactive)

From PubChem BioAssay (NCI)
